Source: PubChem BioAssay (National Center for Advancing Translational Sciences (NCATS))
Rango complex inh – qHTS Assay for Inhibitors of Rango (Ran-regulated importin-beta cargo) - Importin beta complex formation; Rango CFP/YFP FRET sensor + importin beta, 45 min; Potency, µM (series often up to 92.2 µM), for the others: at the top dose inhibition of complex formation; 340,000 compounds, 0.031% hits; Importin subunit beta-1 (Homo sapiens), Q14974;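 note: potency is the fitted concentration of half-maximal effect; 0% = DMSO wells and 100% = buffer wells lacking importin beta; nearly all actives have a fitted effect of over 15% in size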
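Inhibition scored from the CFP 486 nm/YFP 530 nm FRET ratio 45 min after adding 0.125 microM importin beta to 50 nM Rango biosensor preincubated 5 min with compound (room temperature, PBS with DTT, Tween-20, BSA). No-importin wells as positive control.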
PTAP TSG101 blk – qHTS Assay for Iinhibitors of HIV-1 Budding by Blocking the Interaction of PTAP/TSG101; Tumor susceptibility gene 101 protein (Homo sapiens), Q99816; Fluorescence polarization, FITC-PTAP peptide / Tsg101 binding; Potency, µM (titrated, usually from 115 µM), for inactives: at the highest dose activity change, negative = inhibition, most hits filed as inhibitors; 340,000 tested, under 10 active; active = well fitted inhibition curve with a large enough effect in the main read-out, with a control signal flat, not every such curve was filed as active; inconclusive = small, poorly fitted or top-dose-only effect, or effect the other way, or a change in a side signal; inactive = no such curve, though single readings can be large or run the other way; note: potency is the fitted concentration of half-maximal effect; % of control where 0% means no effect
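FP read-out: FITC-PTAP peptide, 50 nM final, binding Tsg101 binding domain, 10 uM final; 20 min, r.t.; 10 mM HEPES pH 7.5, 0.15 M NaCl, 0.01% Tween 20, 3 mM EDTA, 0.1 mM TCEP.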
DRD3 antagonist – qHTS of D3 Dopamine Receptor Antagonist: qHTS; D(3) dopamine receptor (Homo sapiens), P35462; D3R cells, DiscoveRx beta-arrestin luminescence, antagonist mode; stronger effect = lower value; max response, negative = inhibition, %; 360,000 compounds, 2.5% hits; in the data active = max response below about -50%; inconclusive = no clear call, values can overlap the other calls; note: % is set by controls: 0 for no effect and ±100 for the full control effect
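Cells plated overnight at 1500 cells/well, then exposed to library compounds with dopamine controls for 90 minutes at 37 degrees C. DiscoveRx reagent added for 30–60 minutes at room temperature; luminescence read, quantitative HTS format.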
D3 ag – qHTS of D3 Dopamine Receptor Agonist: qHTS. max activation, %. AID 652048, 2013. 410,000 compounds, 0.58% hits. D3R DiscoveRx beta-arrestin cells, luminescence, 90 min; in the data active = max activation above about 30%; note: 0% is about no effect
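Agonist-mode cell screen: cells plated at 1500/well and incubated overnight at 37 °C, then exposed to library compounds for 90 min at 37 °C. Detection reagent was added for 30–60 min at room temperature, and luminescence was read.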
Mm-Cpn inhibitor – Inhibitors of TCP-1 ring complex (TRiC) of Methanococcus maripaludis (MmCpn): qHTS; Chaperonin Mm-Cpn (Methanococcus maripaludis); purified Mm-Cpn ATPase, ADP Transcreener TR-FRET; Potency, µM (doses to about 76.9 µM), inactives show at the highest dose activity, negative = inhibition, actives largely listed as inhibitors; 330,000 compounds, 0.031% hits; AID 504842, 2011; active = well fitted inhibition curve with a large enough effect; inconclusive = small, poorly fitted or top-dose-only effect; note: potency is the fitted concentration of half-maximal effect; % is set by controls: 0 for no effect and ±100 for the full control effect; nearly all actives have a fitted effect of over 80% in size
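Quantitative HTS used 25 nM Mm-CPN and 10 uM ATP in magnesium/KCl Tris buffer, pH 7.4, with 1 mM DTT. Hydrolysis ran 30 min at 37°C; ADP was read by HTRF.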
Rango dissoc inh – qHTS Assay for Inhibitors of RanGTP induced Rango (Ran-regulated importin-beta cargo) - Importin beta complex dissociation | 340,000 compounds, 0.071% hits | Biochemical FRET Rango-importin beta, RanGTP-induced dissociation | Potency, µM (series often up to 46.1 µM), for the others: top-dose activity change, negative = inhibition | AID 540253, 2011 | Snurportin-1 (Homo sapiens) + GTP-binding nuclear protein Ran (Homo sapiens) + Importin …; note: potency is the fitted concentration of half-maximal effect; % of control where 0% means no effect; nearly all actives have a fitted effect of over 45% in size
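Two FRET readings bracket the reaction: one 5 min after compound meets Rango–importin beta, another 45 min after RanGTP-RCC1 (0.6 uM Ran, 0.2 uM RCC1, 2 mM GTP) is added. Only the second defines inhibition.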
* = called active by the depositor; ? = inconclusive; / = not tested or not shown. A selection: hits, their analogues and other compounds. The true share with any hit is near 2.9%. Unless noted, calls come from the whole dose curve.

SMILES	Rango complex inh	PTAP TSG101 blk	DRD3 antagonist	D3 ag	Mm-Cpn inhibitor	Rango dissoc inh
CN(C)CCN(Cc1ccccc1)C(c1ccnc2ccccc12)c1nnnn1-c1ccc2c(c1)OCCO2 (stereo unspecified)	/	/	?	-8.1	/	/
O=C(Cn1c(=O)nc(-c2ccccc2)c2cc(Cl)ccc21)NCc1ccccc1	/	/	/	32.4*	/	/
COc1ccccc1OCC(=O)NCC(c1ccc(Cl)cc1)N1CCOCC1 (stereo unspecified)	/	/	/	1.2	/	/
CCOC(=O)c1oc2cc(O)ccc2c(=O)c1-c1csc(C)n1	0.5%	-4.8%	-0.8	-2.6	-7.7%	4.0%
CC(C)c1ccccc1OCCCN1CCCC1	5.8%	-7.7%	-86.6*	-2.3	3.8%	-18.7%
O=c1[nH]c(CN2CCN(c3ccccc3)CC2)nc2scc(-c3ccccc3)c12	1.5%	-1.1%	-4.7	107.9*	-9.6%	-12.7%
CC(=O)c1c(N2CCN(CCO)CC2)nc(=S)n(-c2ccccc2)c1C	?	0.0%	3.0	4.0	1.4%	?
CCn1c(SCC(=O)Nc2ccc(Cl)cc2)nc2nc3c(cc2c1=O)CCCC3	1.8%	-6.4%	22.9	25.2	0.5%	1.1%
O=C(Nc1cccc(C(F)(F)F)c1)c1ccc(Cn2cc(Br)cn2)o1	?	-8.4%	6.6	3.8	-1.0%	-16.6%
C[C@H](CO)N1C[C@H](C)[C@@H](CN(C)S(=O)(=O)c2cn(C)cn2)Oc2ccc(NS(=O)(=O)c3ccccc3)cc2C1=O	0.4%	0.2%	6.7	35.3*	0.2%	-14.6%
O=C(NCCN1CCCCC1)c1cc(COc2c(F)cccc2F)on1	1.8%	-15.4%	-61.7*	-28.4	-2.4%	-15.0%
Cc1ccc(C2=NO[C@@](CC(=O)O)(C(=O)Nc3ccc4c(c3)OCCO4)C2)cc1	2.6%	-1.8%	-0.5	95.4*	1.6%	5.9%
COc1cccc(N2CC(C)Cn3c2nc2c3c(=O)n(CCN3CCOCC3)c(=O)n2C)c1 (stereo unspecified)	-4.5%	-5.9%	-64.0*	-5.1	-14.1%	-7.2%
CCCCn1nnnc1C(c1cc2ccccc2o1)N1CCN(C/C=C/c2ccccc2)CC1 (stereo unspecified)	/	/	-72.1*	-5.5	/	/
COc1ccc(C(C)=O)cc1COC(=O)c1ccc(S(=O)(=O)N(C)C)cc1	-0.9%	-3.9%	11.2	-12.4	-0.3%	2.2%
CCCN(CCC)CCNC(=O)C1c2ccccc2C(=O)N(CCOC)C1c1ccc(F)cc1 (stereo unspecified)	6.0%	-8.0%	0.0	-1.7	1.5%	-2.3%
Cc1ccc(NC(=O)COC(=O)CCc2c(C)nc3ncnn3c2C)cc1	1.4%	-2.1%	-12.5	32.0*	2.1%	10.5%
C[C@]12CCC(=O)C=C1[C@@H]1C[C@@H]1[C@H]1[C@@H]3[C@@H]4C[C@@H]4[C@@]4(CCC(=O)O4)[C@@]3(C)CC[C@@H]12	/	/	/	-10.0	/	/
O=C(OCC1CCNCC1)c1ccc(F)cc1	0.9%	-5.7%	-54.7*	-4.1	/	10.2%
COc1nnc(-c2ccc(N3CCOCC3)c(NC(=O)c3ccccc3)c2)c2ccccc12	-4.7%	-10.1%	-22.7	1.5	0.9%	-4.9%
COCCCn1c(CCC(=O)O)ccc1-c1cccs1	?	-2.2%	-54.5*	-4.2	-4.2%	?
O=C(CN1C(=O)c2ccccc2C1=O)N1CCN(C(=O)c2ccco2)CC1	-2.0%	-4.6%	-10.6	-8.6	1.3%	-15.2%
Cc1ccc(CN2CCN(Cc3cccc(-n4cccn4)c3)CC2CCO)cc1 (stereo unspecified)	-3.6%	-1.9%	-52.9*	-16.2	-5.6%	-3.8%
